Reference: the supplement of paper PMC12636033
± gives the standard deviation of the averaged measurements. In all, about 33,000 sequences were measured (“E-score (rank enrichment, -0.5 to 0.5)”: median about -0.0075, highest 2% from about 0.23 on). This excerpt belongs to a sample that is enriched for the highest values.

Tested on: WT Max(13-93) synthetic (M65Nle)
Test: PBM 8-mer E-score (E-score (rank enrichment, -0.5 to 0.5)); higher = stronger preferential binding
Description: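 Protein binding microarray (universal PBM chip covering all 10-mers in fixed probe flanks) with chemically synthesized human Max(13-93) bHLH-LZ analogs (not full-length Max) bearing noncanonical residues (hArg, Tha, Aib, Nle at 65) and aromatic Cys staples. Read-out per 8-mer (and its reverse complement): E-score (rank-based enrichment, -0.5 to 0.5) and Z-score of median probe intensity.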

Row | Sequence | PBM 8-mer E-score
1 | ACTACAAG | -0.03 ± 0.032
2 | GAAGCTCA | -0.152 ± 0.13
3 | AGGTTTTG | 0.0094 ± 0.025
4 | AACCTCAT | 0.156 ± 0.065
5 | GATGTGTA | -0.0106 ± 0.19
6 | CAAACGGC | -0.279 ± 0.026
7 | CCTTTAGC | -0.065 ± 0.16
8 | CCAACGTC | -0.0188 ± 0.032
9 | ATATTAAT | 0.274 ± 0.059
10 | CTATAAAA | 0.0799 ± 0.029
11 | AACGCAGT | -0.173 ± 0.062
12 | ATCAGGTG | 0.0403 ± 0.029
13 | ATAATTCG | 0.147 ± 0.059
14 | AAATGACC | 0.0445 ± 0.18
15 | ATGCACGC | 0.26 ± 0.026
16 | AGTCTGGG | -0.106 ± 0.13
17 | AAATCCAG | -0.00945 ± 0.12
18 | GTCGTCCA | -0.159 ± 0.064
19 | AGATGTTG | -0.133 ± 0.11
20 | ACAACCCT | -0.0273 ± 0.068
21 | AGATAACG | 0.256 ± 0.041
22 | GTTTCCGA | 0.0231 ± 0.1

Row | Sequence | PBM 8-mer E-score
23 | AATGACTG | 0.102 ± 0.018
24 | ACCTCAAT | -0.0496 ± 0.16
25 | TGTAAACA | 0.237 ± 0.079
26 | AACCCAAG | 0.00894 ± 0.087
27 | CCTGCCGC | -0.2994 ± 0.0014
28 | CAACATGG | 0.171 ± 0.018
29 | AGGCGTCC | -0.0473 ± 0.0037
30 | AACATACG | 0.246 ± 0.04
31 | CATTATCA | 0.242 ± 0.09
32 | GTATGAAA | 0.222 ± 0.033
33 | GGCATCCA | -0.0611 ± 0.057
34 | GTGACACA | 0.0907 ± 0.1
35 | ACCTCGAT | -0.1167 ± 0.00076
36 | GACCATCA | -0.057 ± 0.034
37 | GCTGATGA | -0.087 ± 0.06
38 | ACATGGTC | 0.319 ± 0.016
39 | TCACGTCA | -0.00158 ± 0.0094
40 | ACATATGC | 0.0404 ± 0.029
41 | ACGCACGT | 0.314 ± 0.041
42 | AATAACAA | 0.264 ± 0.018
43 | GATGACAC | 0.0335 ± 0.0041
44 | ACTTGGCT | -0.128 ± 0.062

Row | Sequence | PBM 8-mer E-score
45 | TGGACGAA | 0.138 ± 0.011
46 | AGATGCAA | 0.152 ± 0.13
47 | TAAGGTAA | 0.156 ± 0.086
48 | CCGTGCTC | -0.0456 ± 0.034
49 | GAACAAGA | 0.137 ± 0.095
50 | ATGATAAA | 0.181 ± 0.084
51 | CTACGTCC | -0.0109 ± 0.12
52 | CTCCTAAC | 0.24 ± 0.12
53 | AGCCCCCC | -0.14 ± 0.14
54 | CCTCGCGA | -0.00258 ± 0.05
55 | ATGGTAAT | 0.24 ± 0.019
56 | AAGCGTAG | -0.0452 ± 0.033
57 | CCAGGACC | -0.162 ± 0.086
58 | ACAAAAAC | 0.215 ± 0.07
59 | CTTGTTGC | 0.124 ± 0.046
60 | ATGTTATA | 0.235 ± 0.069
61 | AAAACAGC | 0.0957 ± 0.12
62 | ATGCAACC | 0.244 ± 0.066
63 | ATTGTCTC | -0.142 ± 0.088
64 | AGCGATAA | -0.115 ± 0.023
65 | ATCACACC | 0.0527 ± 0.072
66 | GCATGTCA | 0.208 ± 0.011

Row | Sequence | PBM 8-mer E-score
67 | TCTTGGAA | -0.078 ± 0.026
68 | AATGCTGG | 0.0745 ± 0.034
69 | CAATATGA | 0.183 ± 0.027
70 | AGATTGGG | 0.0796 ± 0.049
71 | ACGTGTGC | 0.348 ± 0.0039
72 | CATTTGAC | 0.0512 ± 0.021
73 | ATATTAGC | 0.124 ± 0.022
74 | ATTTAAAG | 0.0962 ± 0.044
75 | ACGTAACC | 0.109 ± 0.1
76 | GTAACACA | 0.238 ± 0.024
77 | ACGTGTTC | 0.278 ± 0.11
78 | GCGTTTAA | 0.0231 ± 0.056
79 | AACCTCGG | -0.285 ± 0.089
80 | CTTTGTTC | 0.0437 ± 0.024
81 | CATGCTGC | 0.183 ± 0.089
82 | ACAGTATC | 0.235 ± 0.0095
83 | CTAGTGGC | -0.019 ± 0.044
84 | CTGCATTA | 0.0253 ± 0.0015
85 | ACATGGTG | 0.233 ± 0.045
86 | GGTATTTA | 0.0645 ± 0.18
